# In PubChem BioAssay AID2417 (National Center for Advancing Translational Sciences (NCATS), 2010):
# Among all 140,000 compounds or so, about 4,300 (3.1%) were called active. Not shown: some 21% with an inconclusive outcome. For the sample, actives were picked, then their nearest neighbours and some compounds at random. Unmarked numbers belong to inactive results.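 How the source made its calls: active means readout at or below -70, meaning at least 70% loss of cells showing the perinucleolar compartment, a nuclear body marking cancer cells; inconclusive means readout between -30 and a set limit; inactive means the rest.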
# Experiment: High Content Assay for Compounds that inhibit the Assembly of the Perinucleolar Compartment;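 further: plate controls were DMSO wells for no effect and camptothecin positive control wells for full effect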
# Settings: PC3M PTB-GFP, PNC prevalence imaging, 16 h; at 10 µM; stronger effect = lower value
# In short: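 PC3M cells stably expressing PTB-GFP, 750–1000 cells/well, treated 16 h at 37 °C with compound (23 nl of library stock), in duplicate. After paraformaldehyde fixation and Hoechst stain, imaged at 20x; PNC prevalence scored by image analysis.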
row,Compound,"activity change (PNC), negative = inhibition"
1,N#Cc1ccsc1NC(=O)CN1CCCCC1,8.2%
2,Cc1ccn(CC(=O)N2N=C(C(F)F)CC2(O)C(F)F)n1 (centres undefined),3.67%
3,CCCCCCCCCOC1OC(CO)C(O)C(O)C1NC(C)=O (centres undefined),-8.39%
4,CCc1ccc(NC(=O)C(C)OC(=O)/C=C/c2cccc([N+](=O)[O-])c2)cc1 (centres undefined),10.2%
5,CCn1nc(C(=O)OCC(=O)N2c3ccccc3CC2C)c2ccccc2c1=O (centres undefined),-8.81%
6,O=C(N/N=C\c1ccc(Br)cc1)c1ccc(Cn2cccn2)o1,-11.4%
7,Cc1ccc(CNC(=O)C2CC(c3ccccc3[N+](=O)[O-])=NO2)o1 (centres undefined),-9.83%
8,CN(CC(=O)Nc1ccc(S(=O)(=O)N2CCCC2)cc1)Cc1ccc(Cl)c(Cl)c1,14.3%
9,Cn1nnnc1SCC(=O)N1CCN(Cc2ccccc2)CC1,29.1%
10,COc1ccc(N2C(=O)CC(N3CCC(C(N)=O)CC3)C2=O)cc1 (centres undefined),19.9%
11,O=C(c1ccc(Cl)c(Cl)c1)N1CCCC1,50.1%
12,CCOc1ccc(-c2n[nH]c(=S)n2/N=C/c2cc3c(cc2[N+](=O)[O-])OCO3)cc1,25.2%
13,COc1ccccc1N1CCN(C(=O)c2cc(-c3ccc(Cl)c(Cl)c3)on2)CC1,321%
14,O=C(OCC(=O)c1c[nH]c2ccccc12)c1cccc(O)c1,49.4%
15,COc1ccc(COC(=O)N/N=C(\C)CC(=O)Nc2ccc(Cl)cc2)cc1,20.7%
16,COc1ccc(C2CC(c3cccs3)=NN2C(=O)COC(=O)c2cc3ccccc3cc2O)cc1OC (centres undefined),-16.9%
17,CN1CCC(=NNC(=O)c2ccc(N(Cc3ccc(Cl)cc3)S(C)(=O)=O)cc2)CC1,-4.47%
18,O=C(Cc1ccccc1)NNC1CC(=O)N(c2ccc(Br)cc2)C1=O (centres undefined),6.12%
19,CCOC(=O)c1c(-c2ccc(C)cc2C)csc1NC(=O)CSc1nnnn1C,-85.2% (active)
20,Cc1cccc(C(=O)NCC(=O)OCC(=O)N2CC3(C)CC2CC(C)(C)C3)c1 (centres undefined),-3.76%
21,CCCn1c(C)cc(C(=O)COC(=O)c2c(C)nn(-c3ccccc3)c2C)c1C,-22.8%
22,Cc1cc(C)nc(SC2CCCCC2NS(=O)(=O)c2ccc(Cl)cc2)n1 (centres undefined),-107% (active)
23,O=S(=O)(NCCc1ccncc1)c1ccccc1,50.6%
24,CC(C)C1C2=C(CC(C)(C)CC2=O)ON1c1ccccc1 (centres undefined),-90.5% (active)

row,Compound,"activity change (PNC), negative = inhibition"
1,OCCCN1c2ccccc2Nc2nnc(-c3ccccc3)cc21,-15.1%
2,Cc1ccc(-c2csc(NNC(=O)c3ccccc3)n2)cc1,-13.8%
3,O=C(Nc1c2c(nc3ccccc13)CCCC2)c1ccccc1Br,-109% (active)
4,O=C1OC(c2ccc(Cl)cc2)=N/C1=C\c1cccnc1,41.2%
5,O=C(O)CC(c1ccccc1)n1cnnn1 (centres undefined),2.72%
6,COc1ccc(C2COC(=O)C2=N)c(NC(=O)c2ccccc2)c1 (centres undefined),-25.6%
7,C=CCn1c(SCc2c(C)noc2C)nc2sc3c(c2c1=O)CCC(C)C3 (centres undefined),-26.1%
8,COc1ccc(C2CC(=O)Nc3cc(C)c(C)cc32)c(OC)c1OC (centres undefined),-26.4%
9,Cc1ccc(-n2[nH]c(C)c(/C=N/NC(=O)c3cccc([N+](=O)[O-])c3)c2=O)cc1C,3.84%
10,CCOC(=O)C1=C(C)NC(C)=C(C(=O)OCC)C1C1=COCCO1,12%
11,CCOC(=O)c1nn(-c2ccccc2F)c2nc(Nc3ccccc3)cc(=O)n12,-91% (active)
12,COc1ccc(-n2nnnc2-c2nc3ccccc3s2)cc1,-8.45%
13,COc1cc(/C=N/NC(=O)Nc2ccccc2)ccc1OCCOc1ccccc1C,-16.5%
14,Cc1cccc(NC(=S)N(CCN(C)C)C(C)c2ccco2)c1 (centres undefined),5.52%
15,CC(=O)Nc1ccc(OC(=O)COc2ccc(Br)cc2)cc1,36.4%
16,Cc1cc(C)cc(NC(=S)NCCc2c[nH]c3ccccc23)c1,22.2%
17,CCCCN1C(=O)c2ccc(C(=O)Nc3ccc(S(=O)(=O)N(C)C)cc3)cc2C1=O,-17.6%
18,Cc1ccc(/C=N/NC(=O)COc2ccccc2-c2ccccc2)cc1,-125% (active)
19,NS(=O)(=O)c1ccc(NC(=O)COC(=O)C2(c3ccc(F)cc3)CCCC2)cc1,50%
20,Cc1cc(Cl)c(S(=O)(=O)N(C)C)cc1OCC(N)=O,-29.4%
21,COc1ccc(C(=O)NNS(=O)(=O)c2ccc(C)cc2)cc1,-23.7%
22,O=C(NC(=S)N1CCN(Cc2ccccc2)CC1)c1ccccc1,-17%
23,COc1ccc(C(=O)Nc2c(Cl)cc(Cl)cc2C(=O)N2CCC(C)CC2)cc1,-10.7%
24,CN1CCN(CC(=O)Nc2sc3c(c2C#N)CCC(C(C)(C)C)C3)CC1 (centres undefined),-86.5% (active)

row,Compound,"activity change (PNC), negative = inhibition"
1,O=C1CC(NNc2ccccc2)C(=O)N1c1cccc(Cl)c1 (centres undefined),44.7%
2,O=C(Cc1ccc(S(=O)(=O)N2CCOCC2)s1)NCCC(c1ccccc1)c1ccccc1,44.4%
3,CCOC(=O)C(NC(=O)CC(C)C)(Nc1sc2c(c1C(N)=O)CCCC2)C(F)(F)F (centres undefined),0.0946%
4,Cc1nc2scc(-c3cccs3)c2c(=O)n1N,38.3%
5,Cc1ccccc1OCC(=O)Nc1nc(C)c(C(=O)N(C)C)s1,-15.1%
6,Cc1cc(C)c2c(n1)sc1c(=O)n(-c3ccccc3)c(=O)[nH]c12,19.8%
7,O=C(CCc1[nH]c2ccccc2c1Sc1ccccc1)N(CCO)CCO,85.7%
8,CSc1ccccc1NC(=O)Cc1ccc(Br)cc1,27%
9,COc1cc(OC)cc(C(=O)NC2CCN(C(=O)N3c4ccccc4Sc4ccccc43)CC2)c1,-91% (active)
10,C=CCn1c(SCC(=O)/C(C#N)=C(\C)N)nc2sc(C)c(C)c2c1=O,-7.62%
11,CCC(C)(C)NC(=O)C(c1cccn1C)N(Cc1ccc(C)cc1)C(=O)Cn1nnc2ccccc21 (centres undefined),27.9%
12,COc1ccc(S(=O)(=O)N2CCC(C(=O)N3CCc4ccccc4C3)CC2)cc1OC,-84.1% (active)
13,COC(=O)C1=C(Nc2ccc(C)cc2)C=C(C)C(C(=O)OC)C1c1ccc(F)cc1 (centres undefined),-100% (active)
14,CC(C)(C)c1ccc(/C=C/C(=O)Nc2ncccn2)cc1,15.2%
15,CCOc1ccccc1Nc1nnc(SCc2ccc(C(=O)OC)o2)s1,30.2%
16,O=C(c1ccc2c(c1)OCO2)N1CCN(C(=O)c2ccco2)CC1,54.5%
17,CCOC1CCCCC1NS(=O)(=O)c1ccc(Cl)cc1 (centres undefined),21.4%
18,CCN(CC)c1ccc(S(=O)(=O)N2CCOCC2)cc1NC(=O)CSc1cccc[n+]1[O-],11.8%
19,Cc1ccc(S(=O)(=O)/N=C(/Nc2ccccn2)c2ccc(Cl)cc2)cc1,-85% (active)
20,COc1cc(NC(=O)Nc2ccc(C)cc2)cc([N+](=O)[O-])c1,-87.1% (active)
21,CS(=O)(=O)c1sc2nc(-c3ccccc3)cc(-c3ccccc3)c2c1N,18.6%
22,CC1CCN(c2ccc(C(=O)Nc3nnc(C4CC4)s3)cc2[N+](=O)[O-])CC1,-87.1% (active)
23,CCN1CCN(C(=O)C2(NC(=O)Nc3cccc(F)c3)CCCCC2)CC1,-83.6% (active)
24,Cc1nc(CNS(=O)(=O)c2cccnc2)cs1,14.3%

row,Compound,"activity change (PNC), negative = inhibition"
1,O=C(Cc1ccccc1)NC(=S)Nc1ccc(N2CCCCC2)cc1,-26.1%
2,COc1cccc(NC(=O)CC(c2ccc(OC(C)C)cc2)c2ccccc2OC)c1 (centres undefined),21%
3,Cn1c(=O)n(C)c2cc(C(=O)Nc3ccc4c(c3)OCO4)ccc21,-87% (active)
4,CC1CN(C(=O)c2ccccc2NS(=O)(=O)c2cccc([N+](=O)[O-])c2)CC(C)O1 (centres undefined),25.2%
5,Cc1nc2sc(C(=O)c3ccccc3)c(N)c2c2c1CCCC2,7.19%
6,Cc1ccc(C(C[N+](=O)[O-])c2c(C)cc3ccccn23)cc1 (centres undefined),-2.04%
7,O=C(Nc1ccc2c(c1)OCO2)c1ccc(N2C(=O)c3ccccc3C2=O)cc1,-11%
8,O=C(/C=C/c1ccccc1[N+](=O)[O-])NCC1CCCO1 (centres undefined),58.9%
9,COc1ccccc1N1N=C(c2cccs2)CC1c1ccccc1 (centres undefined),-19.6%
10,O=c1oc2cc(O)ccc2cc1-c1ccc(F)cc1,13%
11,NC(=O)COc1ccc2c3c(c(=O)oc2c1)CCCCC3,-10.3%
12,CC(=O)NCCC(=O)Nc1nc(C)c(Cc2ccc3c(c2)OCO3)s1,32.2%
13,COC(=O)C(C)N(C#N)c1nc(C)nc(C)n1 (centres undefined),10.7%
14,Cc1cnc(NC(=O)CSc2nnc(-c3ccc(Cl)cc3Cl)n2N)s1,-100% (active)
15,COc1cccc(NC(=S)NCc2ccco2)c1,14.5%
16,NC1=NC(=O)C(Cc2cccc(Cl)c2)S1 (centres undefined),22.5%
17,CCOC(=O)C1CCc2nc3ccccc3c(=O)n21 (centres undefined),-123% (active)
18,Cc1cc(C(C)(C)C)cc(C)c1N,15.5%
19,COc1ccc(C(=O)COC(=O)COc2ccc(C)c(C)c2)cc1,-83.5% (active)
20,CCc1ccc(NC(=O)CSc2nc3ccccc3c(=O)n2CCN2CCOCC2)cc1,-23.7%
21,Cc1cc(Nc2ccccc2)nc(N)n1,-28.7%
22,Cc1cccc(NC(=O)CN2C(=O)CNC2=O)c1,48.7%
